Each structure is given as a SMILES string. Out of some 360,000 compounds screened, about 7,500 (2.1%) were called active. Another 8% or so got no clear call; they are omitted. This excerpt belongs to a sample that is enriched for actives. A number with no mark means an inactive call. Calls follow the shape of the dose curve; as a rule, active = well fitted cell-killing curve with a large enough effect; inconclusive = small, poorly fitted or top-dose-only effect, or effect the other way, or another doubt; inactive = no such curve, though single readings can be large or run the other way.
Potency is read from the fitted curve at half-maximal effect.

The assay is described as follows: qHTS for induction of synthetic lethality in tumor cells producing 2HG: qHTS for the HT-1080-IDH1KD cell line.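 As to activity, negative = toxicity: 0% = DMSO wells and -100% = cell-free medium wells.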 The settings on record: HT-1080 IDH1 knockdown viability, ATP luminescence, 48 h; series mostly up to 46.1 µM; activity, negative = toxicity: at the top concentration. In outline:
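Cytotoxicity counter-line: IDH1KD HT-1080, 48 h, CellTiter-Glo. Curves classed by r2, magnitude and activity.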
In general terms: Quantitative high-throughput screening tests each substance at several concentrations.
For `CC(C)(C(=O)N1CCC1(C)C(=O)NS(=O)(=O)c1ccc(Br)cc1)c1ccccc1` (stereo not given), the “activity, negative = toxicity” value was 0.625%.

Take `Cc1ccc(C=O)c([B-](F)(F)F)c1`: the “activity, negative = toxicity” value was 3.04%.

With `CCOC(=O)[C@]12CCCC=C1N(Cc1cccc3ccccc13)C(=O)[C@H](CC(=O)NCC13CC4CC(CC(C4)C1)C3)C2`, the Potency is 23.1 µM (active). Consider `Cc1ccc(NC(=O)c2ccco2)cc1`, for which the “activity, negative = toxicity” value was 10.6%.

Regarding `COc1ccc(N2c3ccccc3CN(Cc3ccccc3)[C@@H](C)[C@H]2Cc2ccc(-c3ccccc3)cc2)cc1`, the “activity, negative = toxicity” value was 4.14%.

With `COC(=O)C[C@H]1C[C@@H]2c3cc(NC(=O)Nc4ccccc4)ccc3O[C@@H]2[C@@H](CO)O1`, the “activity, negative = toxicity” value was 4.69%. As to `O=C(CSc1ccc(Cl)cc1)NC1CC1`, the “activity, negative = toxicity” value is 1.1%. Take `COc1ccc(CN2CCC(n3nccc3NC(=O)CCCc3ccccc3)CC2)cc1C`: the Potency is 18.4 µM (active). For the molecule `COc1ccc(-c2c(C)cc3oc(=O)cc(-c4ccccc4)c3c2C)cc1F`, the “activity, negative = toxicity” value is 13.4%. In the case of `COCCOC(=O)c1[nH]c2c(c1C)C(=O)CC(c1ccc(OC)cc1)C2` (stereo not given), the “activity, negative = toxicity” value is -0.695%.

Consider `CC[C@]1(O)CC2CN(CCc3c([nH]c4ccccc34)[C@@](C(=O)OC)(c3cc4c(cc3OC)N(C=O)[C@H]3[C@@](O)(C(=O)OC)[C@H](OC(C)=O)[C@]5(CC)C=CCN6CC[C@]43[C@@H]65)C2)C1` (stereo not given in full), for which the Potency was 0.184 µM (active). As to `CC[C@@H]1Cc2cc(O)ccc2C2=C1c1ccc(O)cc1C[C@H]2CC`, the Potency is 14.6 µM (active). In the case of `COc1ccccc1CNC(=O)c1cc(-c2cc(F)ccc2OC)n[nH]1`, the “activity, negative = toxicity” value was -19.4%.

As to `COc1ccc(Cl)cc1NC(=O)CN(C)C(=O)c1cn(-c2ccccc2)nc1-c1cccs1`, the “activity, negative = toxicity” value is -3.23%.

On to `Cc1ccc(-c2nn(-c3ccccc3)cc2C(=O)NCCCN2CCCC2=O)cc1`, for which the “activity, negative = toxicity” value is 1.8%.

For `Cc1c(C(=O)NCc2ccc(C#N)cc2)sc(=O)n1Cc1ccc(C(=O)N(C)C)cc1`, the “activity, negative = toxicity” value is -10.5%. As for `C[C@H](CO)N1C[C@H](C)[C@@H](CN(C)S(=O)(=O)c2ccc(F)cc2)OCc2cnnn2CCCC1=O`, the “activity, negative = toxicity” value was 0.103%. `O=C(COC(=O)c1ccncc1)c1ccccc1`: the “activity, negative = toxicity” value was 20.6%. Still for that read-out and setting: as for `CCOC(=O)/C(=N\Nc1ccccc1Cl)N(C)C1CCS(=O)(=O)C1` (stereo not given), the figure is -25.2%; as for `COc1cc(C(=O)OCCCN2CCOCC2)cc(OC)c1OC`, 6.61%; as for `CC(=O)c1ccc(Nc2nc(C(N)c3ccccc3Cl)cs2)cc1` (stereo not given), -21.8%. Turning to `Cc1onc(-c2c(Cl)cccc2Cl)c1C(=O)c1c[nH]c(C(=O)NC2CC2)c1`, the “activity, negative = toxicity” value is -15.5%. Consider `COC(=O)C1=CN(Cc2ccc(OC)c(OC)c2)C=C(C(=O)OC)C1c1cccs1`, for which the “activity, negative = toxicity” value was -3.11%.

`Nn1cnnc1N/N=C/c1cc([N+](=O)[O-])c(Cl)cc1Cl`: the “activity, negative = toxicity” value is 1.7%. Still for that read-out and setting: as for `COc1ccc(CN2C(=O)C(CC(=O)NCCN3CCOCC3)CC(C(=O)N(C(C)C)C(C)C)=C2C)cc1` (stereo not given), the figure is 5.14%; as for `COc1cc(C(=O)N2CCOC23CCN(Cc2ccccc2)CC3)cc(OC)c1OC`, 7.44%; as for `COc1ccc(C(=O)C(OP(=O)(OC)OC)c2ccccc2OC)cc1` (stereo not given), 7.41%. As for `Nc1nc(CSc2nnnn2-c2ccccc2)nc(Nc2ccccc2)n1`, the “activity, negative = toxicity” value was -11%. With `COc1ccc(C(O)C(O)(C(=O)OC(C)C)c2ccc(C)cc2)cc1` (stereo not given), the “activity, negative = toxicity” value was -1.24%.

As to `COc1ccc(/C=N/NC(=O)c2ccccc2)cc1OS(=O)(=O)c1ccccc1`, the Potency is 20.6 µM (active).

Values taken from PubChem BioAssay AID686971 (National Center for Advancing Translational Sciences (NCATS), 2013).
